# Assay results as given in PubChem BioAssay (NCATS).
# Values joined by “and” are separate entries in the source; they are usually repeats but may differ in a detail not shown here. Equal values may be shown once. Inconclusive results are not listed. Entries that show only a call come without a potency. Values without a mark were called inactive. Active and inactive are the calls of the source. Unless noted, calls follow the shape of the dose curve; as a rule, active = well fitted curve in the direction sought with a large enough effect; inconclusive = small, poorly fitted or top-dose-only effect, or another doubt; inactive = no such curve, though single readings can be large; an effect the other way counts as inactive or inconclusive.
# Experiments:
# [1] = Cell Viability - N2a (AID 540); details: N2a mouse neuroblastoma cell viability; at 92.2 µM (top of the series);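 also: cells exposed to compound for 40 h at 37 °C; nearly all actives have a fitted effect of over 45% in size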
# Summary of the method: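 Cytotoxicity was scored as loss of cellular ATP in N2a cells, a mouse neuroblastoma line. Compounds are applied in a qHTS concentration series for 40 hr at 37 °C.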
# [2] = Cell Viability - NIH 3T3 (AID 541); details: NIH 3T3 cell viability, qHTS; activity change, negative = cytotoxicity: at 92.2 µM (top of the series);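 also: cells exposed to compound for 40 hours; nearly all actives have a fitted effect of over 25% in size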; also: potency is read from the fitted curve at half-maximal effect
# Summary of the method: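 Cells seeded at 1000/well, rested 5 hr at 37 °C, then dosed and incubated 40 hr at 37 °C. CellTiter-Glo added, 20 min room temperature, luminescence read. AC50 by Hill fit.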
# [3] = Cell Viability - HUV-EC-C (AID 542); details: HUV-EC-C endothelial cell viability, qHTS; series mostly up to 92.2 µM;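 also: cells exposed to compound for 40 hours; nearly all actives have a fitted effect of over 35% in size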; also: potency is read from the fitted curve at half-maximal effect
# Summary of the method: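 Cells were seeded at 1000 per well and incubated 5 hr at 37 °C before compound addition. After 40 hr at 37 °C, CellTiter-Glo reagent was added for 20 min and luminescence read. AC50 values came from Hill-equation modelling.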
# [4] = Cell Viability - H-4-II-E (AID 543); details: H-4-II-E rat hepatoma viability; series mostly up to 92.2 µM;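 also: cells exposed to compound for 40 hours; nearly all actives have a fitted effect of over 35% in size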; also: potency is read from the fitted curve at half-maximal effect
# Summary of the method: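 Cells seeded at 1500 per well and rested 5 hr; compounds added; 40 hr incubation at 37 °C; CellTiter-Glo added, 20 min at room temperature; luminescence read. Hill-equation fits gave AC50.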
# [5] = Cell Viability - SH-SY5Y (AID 544); details: SH-SY5Y neuroblastoma cell viability; series mostly up to 92.2 µM;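 also: cells exposed to compound for 40 hours; nearly all actives have a fitted effect of over 55% in size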; also: potency is read from the fitted curve at half-maximal effect
# Summary of the method: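 Cells were plated at 1500 per well and allowed 5 hr at 37 °C. Compounds were added across a concentration range and incubated 40 hr at 37 °C. CellTiter-Glo was added for 20 min at room temperature before luminescence reading.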
# [6] = molecular target: Mitogen-activated protein kinase 10 (Mus musculus) (UniProt Q61831); experiment: JNK3 AlphaScreen Assay (AID 530; active = well fitted curve in either direction with a large enough effect, not every such curve was filed as active;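 also: kinase came from lysate of stimulated human HepG2 cells; signal reports phosphorylation of biotinylated GST-cJun 1-79 at Ser73 with 10 µM ATP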); details: JNK3 lysate, c-Jun phosphorylation; series mostly up to 57.1 µM
# Summary of the method: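 Phosphorylation of biotinylated GST-cJun(1-79) at Ser73 is measured by AlphaScreen proximity luminescence. Enzyme is JNK3 in HepG2 lysates activated with interleukin-1beta and tumor necrosis factor alpha; ATP is 10 uM final.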
# [7] = Cell Viability - Renal Proximal Tubule (AID 545); details: renal proximal tubule cells viability, primary cells of rat origin; at 91.7 µM (top of the series);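 also: cells exposed to compound for 40 hours; nearly all actives have a fitted effect of over 40% in size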
# Summary of the method: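 Cytotoxicity is scored as a concentration-dependent drop in cellular ATP in primary rat renal proximal tubule cells exposed for 40 hr. AC50 derives from Hill modelling.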
SMILES,"activity change, negative = cytotoxicity [1]","activity change, negative = cytotoxicity [2]",Potency [3],Potency [4],Potency [5],Potency [2],outcome [6],"activity change, negative = cytotoxicity [7]"
CCCCO,-5.68% and -4.88%,-12.4% and 2.4%,inactive,inactive,inactive,–,–,–
Nc1ccc(N=Nc2ccccc2)c(N)n1,-30.4%,–,–,–,–,–,–,–
Oc1ccc(/C=C/c2cc(O)cc(O)c2)cc1,–,–,inactive,31.6 µM (active),inactive,31.6 µM (active),–,–
COC(=O)c1ccccc1O,0.567%,6.05%,inactive,inactive,inactive,–,inactive,-0.7%
c1ccc2ccccc2c1,6.48%,0.772%,inactive,inactive,inactive,–,inactive,1.8%
OB(O)O,-10.8%,-22.1%,inactive,inactive,inactive,–,inactive,-6.9%
NC(N)=O,12.5%,-1.75%,inactive,inactive,inactive,–,–,-9.08%
CC[C@H]1OC(=O)[C@H](C)[C@@H](O[C@H]2C[C@@](C)(OC)[C@@H](O)[C@H](C)O2)[C@H](C)[C@@H](O[C@@H]2O[C@H](C)C[C@H](N(C)C)[C@H]2O)[C@](C)(O)C[C@@H](C)CN(C)[C@H](C)[C@@H](O)[C@]1(C)O,-23.6%,-19.1%,–,inactive,–,–,inactive,-18.1%
ClC(Cl)Cl,-12.8%,-17.2%,inactive,inactive,inactive,–,inactive,-11.2%
Cc1ccc(S(=O)(=O)O)cc1C,-7.07%,–,inactive,inactive,inactive,–,inactive,-15.2%
CO,8.2%,-1.78%,inactive,inactive,inactive,–,inactive,5.17%
O=P(O)(O)O,-12.4%,-8.72%,inactive,inactive,inactive,–,inactive,-7.24%
C[C@H](CCC(=O)O)[C@H]1CC[C@H]2[C@@H]3CC[C@@H]4C[C@H](O)CC[C@]4(C)[C@H]3C[C@H](O)[C@]12C,-18.5%,-91.1% (active),inactive,inactive,inactive,–,inactive,-13.4%
CC(C)O,-11.4%,–,inactive,inactive,inactive,–,inactive,5.6%
OCC(O)CO,-3.4% and 8.03%,-10.7% and -2.8%,inactive,inactive,inactive,–,inactive,-12.3% and -5.8%
C[C@H](CCC(=O)O)[C@H]1CC[C@H]2[C@@H]3[C@H](O)C[C@@H]4C[C@H](O)CC[C@]4(C)[C@H]3C[C@H](O)[C@]12C,-9.32%,-13.2%,inactive,inactive,inactive,–,inactive,5.01%
OC[C@H]1O[C@@H]2O[C@H]3[C@H](O)[C@@H](O)[C@@H](O[C@H]4[C@H](O)[C@@H](O)[C@@H](O[C@H]5[C@H](O)[C@@H](O)[C@@H](O[C@H]6[C@H](O)[C@@H](O)[C@@H](O[C@H]7[C@H](O)[C@@H](O)[C@@H](O[C@H]1[C@H](O)[C@H]2O)O[C@@H]7CO)O[C@@H]6CO)O[C@@H]5CO)O[C@@H]4CO)O[C@@H]3CO,-3.62%,-6.68%,inactive,inactive,inactive,–,inactive,-2.88%
CCOC(C)OCC,-0.722%,-3.45%,inactive,inactive,inactive,–,inactive,-8.55%
OCc1ccccc1,4.71%,7.44%,inactive,inactive,inactive,–,inactive,-2.17%

SMILES,"activity change, negative = cytotoxicity [1]","activity change, negative = cytotoxicity [2]",Potency [3],Potency [4],Potency [5],Potency [2],outcome [6],"activity change, negative = cytotoxicity [7]"
CC/C=C\C/C=C\C/C=C\CCCCCCCC(=O)O,-20.9%,-137% (active),inactive,inactive,–,–,inactive,-15.2%
CCCCC,6.23%,-10.6%,inactive,inactive,inactive,–,inactive,5.08%
C=C1C(CCl)(CCl)C2(Cl)C(Cl)C(Cl)C1(Cl)C2(Cl)Cl (centres undefined),-112% (active),-80.2% (active),–,50.1 µM (active),31.6 µM (active),–,–,-88.3% (active)
CC1=CC(=O)NS(=O)(=O)O1,-19.6%,-8.99%,inactive,inactive,inactive,–,inactive,-8.28%
Nc1ncnc2c1ncn2[C@H]1CC[C@@H](CO)O1,6.32%,7.1%,inactive,inactive,inactive,–,inactive,2.7%
NCCN,5.1%,-4.12%,inactive,inactive,inactive,–,inactive,7.8%
CC(C)(C)CC(C)(C)c1ccc(OCCO)cc1,–,-28.8%,inactive,–,inactive,–,inactive,-16.5%
O.O.O.O.O.O.O.O=S(=O)([O-])[O-].[Co+2],-16.8%,-26.9%,inactive,–,inactive,–,–,–
C[C@H]1O[C@@H](O[C@H]2[C@@H](O)C[C@H](O[C@H]3[C@@H](O)C[C@H](O[C@H]4CC[C@@]5(C)[C@H](CC[C@@H]6[C@@H]5C[C@@H](O)[C@]5(C)[C@@H](C7=CC(=O)OC7)CC[C@]65O)C4)O[C@@H]3C)O[C@@H]2C)C[C@H](O)[C@@H]1O,–,-91% (active),0.02 µM (active),inactive,0.0126 µM (active),–,inactive,-10.1%
CC1=CCC2CC1C2(C)C (centres undefined),4.74%,-3.47%,inactive,inactive,inactive,–,inactive,2.31%
Cc1ncc[nH]1,-1.34%,-6.23%,inactive,inactive,inactive,–,inactive,-3.28%
[O-][N+](=Nc1ccccc1)c1ccccc1,4.21%,-5.77%,inactive,inactive,inactive,–,inactive,-0.723%
Nc1nccs1,4.71%,-0.295%,inactive,inactive,inactive,–,inactive,6.3%
Oc1cccc(O)c1O,-18.3%,–,inactive,inactive,–,–,inactive,-27.7%
C/C=C/C=C/C(=O)O,-0.963%,8.21%,inactive,inactive,inactive,–,inactive,-2.27%
CO/N=C(/C(=O)N[C@@H]1C(=O)N2C(C(=O)O)=C(COC(N)=O)CS[C@H]12)c1ccco1,8.73%,-7.55%,inactive,inactive,inactive,–,inactive,4.36%
O=c1n(CC2CO2)c(=O)n(CC2CO2)c(=O)n1CC1CO1 (centres undefined),–,-138% (active),–,39.8 µM (active),0.631 µM (active),–,–,-90% (active)
OCl,-0.881%,-13.5%,inactive,inactive,inactive,–,inactive,2.44%
